# Source: PubChem BioAssay (several laboratories)
# In the library only some 2.4% were active in any assay of this set; here they are far more common.
# Hck-Nef inh = inhibitors of Nef-activated human Hck kinase, primary screen, biochemical, Z-Lyte FRET, 384-well, Hck-YEEI; Tyrosine-protein kinase HCK (Homo sapiens), P08631; Recombinant Hck-YEEI plus Nef, Z-Lyte FRET kinase assay; inhibition, % at 20 µM; actives 0.68% (n = 220,000);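 active means Hck-Nef kinase inhibition above about 50%, limit read from the data; inactive means inhibition below that limit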
# Arbovirus anti = antivirals against arbovirus infection, primary screen, cell-based, full library, 10K replicate subset; arbovirus infection cell-based antiviral screen; inhibition, % at 10 µM; actives 0.37% (n = 200,000); AID 1251, 2008; in the data active means inhibition above about 30%
# EP2 modulator = EP2 receptor modulators, cAMP readout, primary screen, cell-based, HTRF cAMP, PGE2 stimulation; EP2-expressing cells, cAMP HTRF FRET, PGE2 co-stimulation; induction, % at 25 µM; Prostaglandin E2 receptor EP2 subtype (Homo sapiens), P43116; actives 0.83% (n = 260,000); AID 940, 2007;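 active means compounds whose cAMP rise, as percent of the full-agonist control response, exceeds 60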;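 further: rat C6 glioma line stably carrying human EP2 under a CMV promoter; the protocol text gives 20 µM as final concentration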
# p97 ATPase inh = inhibitors of human p97 ATPase, primary screen, biochemical. recombinant p97 ATPase, Kinase-Glo ATP luminescence, 3 h. inhibition, % at 8 µM. actives 0.42% (n = 220,000); in the data active means inhibition above about 15%
# PGE2 EP2 inh = human EP2 receptor antagonists, primary screen, TR-FRET cAMP, C6 glioma cells. inhibition, % at 25 µM. C6 glioma cells expressing human EP2; cells stimulated with saturating PGE2. Prostaglandin E2 receptor EP2 subtype (Homo sapiens), P43116. actives 0.52% (n = 260,000);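 active means percent inhibition above 40 after rounding to a whole number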;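 further: rat C6 glioma host cells with rolipram phosphodiesterase inhibitor present; the protocol text gives 20 µM as final concentration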
# A number is an active result; – = inactive; · = no result shown; ! = not active in a repeat.
SMILES,Hck-Nef inh,Arbovirus anti,EP2 modulator,p97 ATPase inh,PGE2 EP2 inh
CN(C(=O)NC1(C)CCS(=O)(=O)C1)C1(C)CCS(=O)(=O)C1 (stereo unspecified),·,·,–,·,–
Cc1c(Cc2ccccc2)c(=O)n2c([nH]c3ccccc32)c1C#N,–,·,–,–,–
O=c1c2ccccc2c(-c2ccc(Cl)cc2)nn1-c1ccccc1,–,–,63.2,–,–
Cc1ccc(N2C(=O)NC(=O)/C(=C\c3cn(CC(=O)NCc4ccco4)c4ccccc34)C2=O)cc1,·,·,–,·,–
N#Cc1c(SCC(=O)O)nc(-c2ccccc2)c2c1CCCC2,–,–,–,–,45
CCCC(c1nnnn1Cc1ccccc1)N(Cc1cc2cc(C)ccc2[nH]c1=O)C1CCCC1 (stereo unspecified),·,·,–,·,–
COc1cc(/C=C2\SC(N)=NC2=O)ccc1OCC(=O)Nc1ccc(C)cc1,92.6,–,–,–,–
O=C(CCCCC1SCC2NC(=O)NC21)NC1(c2ccc(F)cc2)CCCC1 (stereo unspecified),·,·,–,·,–
CCOC(=O)c1oc2ccccc2c1NC(=O)c1cccc(OC)c1,–,–,63,–,–
CC(=O)N=c1sc2nc3ccccc3nc2n1N(C(C)=O)C(C)=O,–,–,–,–,81
O=C1/C(=C/c2ccncc2)SC(=S)N1Nc1ccccc1,–,·,–,–,64
O=C(O)c1c2ccccc2cc2ccccc12,·,·,–,·,–
CCNc1ccc(S(=O)(=O)C(F)(F)F)cc1NC(=O)C12CCC(CC1)C2,–,–,–,–,76
CC1CCCCN1CCNC(=O)C1CCN(S(=O)(=O)N2CCCCC2)CC1 (stereo unspecified),–,–,–,–,120
COc1ccc2[nH]c(=O)c(CN(C3CCCCC3)S(=O)(=O)c3cccc4nsnc34)cc2c1,·,·,–,·,–
CCOc1ccccc1-c1n[nH]c(=S)o1,–,–,–,–,40
Cc1sc(NC(=O)CSc2nc(O)cc(=O)[nH]2)nc1-c1ccccc1,–,–,–,–,–
Cc1cc(C)c2[nH]c(=O)c(CN(Cc3ccco3)Cc3nnnn3Cc3ccccc3)cc2c1,·,·,–,·,–
NC(=O)c1sc2nc3c(c(-c4ccco4)c2c1N)CCC3,–,–,–,–,–
Cc1[nH][nH]c(=O)c1C(c1ccc(-c2ccc(Cl)c(Cl)c2)o1)c1c(C)[nH][nH]c1=O,–,–,–,–,–
N=c1c(C(=O)NCc2ccc(F)cc2)cc2c(=O)n3ccccc3nc2n1CCCN1CCOCC1,69.3,–,–,–,–
CCC(C)(C)NC(=O)C(c1ccncc1)N(C(=O)Cn1nnc2ccccc21)c1ccccc1C (stereo unspecified),·,·,–,·,–
CCOc1ccc(-c2csc(NC(=O)Cn3c(=O)oc4ccccc43)n2)cc1,·,·,–,·,–
CCN(CC)Cc1c(O)c(Cl)cc2c(C)c(C)c(=O)oc12,77,–,–,–,–
CCn1c2cc(C)sc2c2cnn(CC(=O)NC34CC5CC(CC(C5)C3)C4)c(=O)c21,·,·,–,·,·
SMILES,Hck-Nef inh,Arbovirus anti,EP2 modulator,p97 ATPase inh,PGE2 EP2 inh
COc1cc2ncnc(NCc3ccccc3Cl)c2cc1OC,73.6,–,–,–,–
O=C(NC1CCCCC1)C(c1ccccc1F)N(Cc1ccco1)C(=O)Cc1cccs1 (stereo unspecified),·,·,63,·,–
O=C1c2ccccc2C(=O)c2c(Nc3ccc4c5c(cccc35)C(=O)c3ccccc3-4)cccc21,·,·,–,·,43
CCOC(=O)c1nnn(-c2nonc2-n2cccc2)c1CN1CCCCC1,–,–,63,–,–
CC1CCCCN1c1nc(-c2ccncc2)nc2ccccc12 (stereo unspecified),–,–,65,–,–
O=C(Nc1ccc(OCC(F)(F)C(F)F)c(C(F)(F)F)c1)c1ccccc1,–,·,·,–,45
CC1CCCN(C(=O)CSc2nc3ccccc3n2Cc2ccccc2F)C1 (stereo unspecified),·,·,–,·,–
CCN1CCN(C(=O)CSc2nc(-c3cccs3)cc(C(F)(F)F)n2)CC1,·,·,–,·,–
CCN1C(=O)/C(=C\C(=O)c2cccs2)c2cc(Br)ccc21,–,–,–,–,–
O=C1OCCC/C1=C\c1ccc2c(c1)OCO2,–,·,82,–,–
Nc1ncnc2c1ncn2[C@@H]1O[C@H](CO)[C@H](O)C1O (stereo partly specified),·,·,–,·,–
CCOc1ccc(-n2c(SCC(=O)NC(C)CC)nnc2-c2ccoc2C)cc1 (stereo unspecified),·,·,–,·,–
Cc1cc(C)c2cc(CN(Cc3ccco3)Cc3nnnn3C3CCCCC3)c(=O)[nH]c2c1,·,·,68.8,·,–
O=C(O)CSc1nnc2c3ccccc3c3ccccc3c2n1,·,·,–,·,–
Cc1ccc2oc(=O)n(CC(=O)NCC(c3ccccc3F)N3CCCC3)c2c1 (stereo unspecified),·,·,–,·,–
O=C(Cn1ncc2cccn2c1=O)N1CCN(c2ccc(F)cc2)CC1,·,·,–,·,–
